Results reported in PubChem BioAssay AID504850 (National Center for Advancing Translational Sciences (NCATS), 2011).
In all, about 2,300 compounds went through this assay and about 1,200 (52%) were called active. Inconclusive results (about 34%) are left out. So high a share suggests a set chosen from earlier hits. Some of the results follow. Unmarked numbers belong to inactive results. The call rests on the fitted dose curve; in most records, active means well fitted inhibition curve with a large enough effect; inconclusive means small, poorly fitted or top-dose-only effect, or effect the other way; inactive means no such curve, though single readings can be large or run the other way.

experiment: Confirmation screen for delayed death inhibitors of the malarial parasite plastid, 48 hour incubation; further: nearly all actives have a fitted effect of over 65% in size; conditions: P. falciparum-infected erythrocytes, luciferase growth; series mostly up to 28.7 µM; activity change, negative = inhibition: at the top concentration
How it was run: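 Single-generation (48 h, 37 C) exposure of integrated firefly luciferase-reporter P. falciparum in red cells, 0.1% parasitemia at 2% hematocrit, Albumax-supplemented RPMI. Falling luciferase signal marks parasite growth inhibition.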
On the % scale 0 is the no-effect control and ±100 the full control effect; potency means the concentration at half of the fitted maximal effect.

SMILES | Potency | activity change, negative = inhibition
CC(NC(=O)c1cc2sccc2n1C)c1ccc2c(c1)OCCO2 (centres undefined) |  | -25.7%
COc1ccc(N2CCN(C3CCCN(Cc4ccc(F)cc4)C3)CC2)cc1 (centres undefined) | 11.2 µM (active) | 
O=C(Nc1ccc(F)cc1)c1ccc(CN2CCc3ccccc3C2)cc1 | 12.6 µM (active) | 
COC(=O)c1cc(=O)n(Cc2cccs2)c(=Nc2ccccc2)s1 |  | -6.3%
COc1cc(CN2CCN(S(=O)(=O)c3ccccc3)CC2)cc(OC)c1OC | 3.16 µM (active) | 
CO[C@H](C(=O)[C@@H](O)[C@@H](C)O)C1Cc2cc3cc(O[C@H]4C[C@@H](O[C@H]5C[C@@H](O)[C@H](O)[C@@H](C)O5)[C@@H](O)[C@@H](C)O4)c(C)c(O)c3c(O)c2C(=O)[C@H]1O[C@H]1C[C@@H](O[C@H]2C[C@@H](O[C@H]3C[C@](C)(O)[C@H](O)[C@@H](C)O3)[C@H](O)[C@@H](C)O2)[C@H](O)[C@@H](C)O1 (some centres undefined) | 0.562 µM (active) | 
CCCC(=O)Nc1nnc(CC(=O)N2CCCC2)s1 |  | 4.66%
COc1cc(/C=C2\CC(C(C)(C)C)C/C(=C\c3cc(OC)c(OC)c(OC)c3)C2=O)cc(OC)c1OC (centres undefined) | 5.01 µM (active) | 
C[C@@H](CN1C2=NC[C@H](Cc3ccc(O)cc3)N2C[C@H]1Cc1ccc(O)cc1)NC(=O)CCC1CCCCC1 | 8.91 µM (active) | 
CCn1c2ccccc2c2c3ncc4cccn4c3ccc21 | 14.1 µM (active) | 
Cc1cc(C(=O)NC2CCCc3c2cnn3-c2cccc(C)c2C)no1 (centres undefined) |  | -9.26%
O=C(NCc1ccccc1)c1c[nH]c2ccccc2c1=O | 14.1 µM (active) | 
C=C(C)n1c(=O)n(Cc2ccccc2C)c2ccccc21 | 12.6 µM (active) | 
COc1ccc(/C=C/C(=O)c2ccccc2)cc1Cn1nnc2ccccc21 | 10 µM (active) | 
CN(C)S(=O)(=O)c1cccc(NC(=S)N/N=C/c2cc(Br)ccc2O)c1 | 3.55 µM (active) | 
COc1ccc(-c2cc(C(=O)Nc3cc(C)n(Cc4ccc(Cl)cc4)n3)no2)cc1OC | 0.355 µM (active) | 
Cc1cc(OCCN2CCN(S(=O)(=O)c3ccccc3F)CC2)ccc1C(C)C |  | -46.5%
COc1ccccc1-c1cc(C(=O)N/N=C/c2ccc(C)s2)c2ccccc2n1 | 5.62 µM (active) | 
Cc1cc(C(C)(C)C)cc(C)c1CCNC(=O)c1ccc[n+]([O-])c1 | 14.1 µM (active) | 
CC(Oc1ccc(Br)cc1)C(=O)N1CCN(c2ccccn2)CC1 (centres undefined) | 15.8 µM (active) | 
O=C(CSc1c2c(nc3ccc(Cl)cc13)CCCC2)NCCCN1CCOCC1 | 12.6 µM (active) | 
CCOc1ccccc1NC(=O)C(CC)Sc1nc2ccsc2c(=O)n1CCC(=O)O (centres undefined) | 12.6 µM (active) | 

SMILES | Potency | activity change, negative = inhibition
Cc1c(Cl)ccc2c(C(=O)O)cc(-c3ccccc3)nc12 |  | 13.9%
COc1ccc(NS(=O)(=O)c2ccc(N3CCOCC3)c(NC(=O)c3ccc(OC)cc3)c2)cc1 | 11.2 µM (active) | 
C[C@@H]1CCC2[C@@H](C)[C@@H](O)O[C@@H]3O[C@@]4(C)CC[C@@H]1[C@@]23OO4 (some centres undefined) | 0.0251 µM (active) | 
CCCNC(=O)c1nnsc1S(=O)(=O)c1ccc(Cl)cc1 |  | -15.3%
CCCCCCCNC(=O)C1(CC2CC(c3ccc(Cl)cc3)=NO2)CCN(C(=O)Cc2ccc(F)cc2)CC1 (centres undefined) | 11.2 µM (active) | 
CN(Cc1ccccc1)C(=O)c1ccc(NC(=O)Cc2cccc(NC(=O)C3CCCN(C(=O)CCc4ccccc4)C3)c2)cc1 (centres undefined) | 7.08 µM (active) | 
CCOC(=O)CSc1nnc(CNc2nc(-c3ccccc3)cs2)n1C | 8.91 µM (active) | 
COc1ccc(Cn2c(O)c(C=Nc3ccc(O)cc3)c3ccccc3c2=O)cc1 | 10 µM (active) | 
CN(C)c1ccc(NC(=S)NC23CC4CC(CC(C4)C2)C3)cc1 | 12.6 µM (active) | 
Cc1ccc(-c2csc(SCC(=O)c3c(N)n(C4CC4)c(=O)[nH]c3=O)n2)cc1 |  | -4.3%
COc1cccc(S(=O)(=O)NCc2ccc(C(=O)NCc3ccccn3)cc2)c1 |  | -4.44%
COc1ccc(NC(=O)[C@H](Cc2c[nH]c3ccccc23)NC(=O)[C@@H]2Cc3ccccc3CN2)cc1 | 7.94 µM (active) | 
COc1ccc(N2CCc3c(C)nc4c(OC)cc(OC)cc4c32)c(OC)c1 | 11.2 µM (active) | 
CC(=O)N1CCc2cc(S(=O)(=O)N3CC(C)CC(C)C3)ccc21 (centres undefined) | 11.2 µM (active) | 
Cn1nnnc1Sc1ncnc2scc(-c3ccc[nH]3)c12 | 12.6 µM (active) | 
CCOC(=O)C(Cc1ccccc1)C(=O)Nc1cccc2ccccc12 (centres undefined) | 3.98 µM (active) | 
Cc1ccccc1NC(=O)Cc1nnc(SCC(=O)NC2CCCCC2)n1C |  | -9.87%
O=C(Cn1c(=O)c(=O)n(Cc2ccccc2)c2ccc(Cl)cc21)Nc1cccc(F)c1 | 15.8 µM (active) | 
CN1CCN(C(=O)c2cc(COc3c(F)cccc3F)on2)CC1c1ccccc1 (centres undefined) |  | -15.8%
O=C(Nc1nnc(SCc2ccc(F)cc2)s1)c1ccccn1 | 3.55 µM (active) | 
COc1ccc(-c2nc(N3CCN(C)CC3)sc2-c2ccc(OC)cc2)cc1 | 15.8 µM (active) | 
CC(=O)Nc1cccc(C(=O)/C=C/c2ccc(C)cc2)c1 | 15.8 µM (active) | 
